# Measured values taken from PubChem BioAssay (NCI).
# Values joined by “and” are separate entries in the source; they are usually repeats but may differ in a detail not shown here. Identical values can stand only once. Compounds without any hit were thinned out: in the full panel of roughly 83,000, 20% have a hit.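 Assay: single dose, 48 h. Readout: percent growth (0 = no net growth; negative = cell death). Active: <10.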 A number with no mark means an inactive call. Active and inactive are the calls of the source.
# How the values were obtained:
# Test in all cases: NCI-60 one-dose screen, 48 h (100 = growth as untreated, 0 = no growth, -100 = all killed)
# NCI-H23 lung = settings: 10 µM unless noted
# NCI-H226 lung = system: NCI-H226 lung
# NCI-H322M lung = system: NCI-H322M lung
# HOP-62 NSCLC = system: HOP-62 NSCLC
# NCI-H460 lung = system: NCI-H460 lung
# HOP-92 NSCLC = settings: 10 µM unless noted
# NCI-H522 lung = settings: 10 µM unless noted
# A549/ATCC NSCLC = system: A549/ATCC NSCLC
# 786-0 renal = system: 786-0 renal
# COLO 205 colon = system: COLO 205 colon
compound,measurement,setting,value
N[C@H](C(=O)O)[C@@H]1CC(Cl)=NO1,growth,NCI-H23 lung,22.8% [20 µM]
same,growth,NCI-H226 lung; 10 µM unless noted,38.1% [20 µM]
same,growth,NCI-H322M lung; 10 µM unless noted,37.2% [20 µM]
same,growth,HOP-62 NSCLC; 10 µM unless noted,26.1% [20 µM]
same,growth,NCI-H460 lung; 10 µM unless noted,7.07% [20 µM] (active)
same,growth,HOP-92 NSCLC,63.6% [20 µM]
same,growth,NCI-H522 lung,25.4% [20 µM]
same,growth,A549/ATCC NSCLC; 10 µM unless noted,19.1% [20 µM]
same,growth,786-0 renal; 10 µM unless noted,24.2% [20 µM]
same,growth,COLO 205 colon; 10 µM unless noted,33.5% [20 µM]
N#CSCc1c(Cl)cccc1Cl,growth,NCI-H23 lung,34.7%
same,growth,NCI-H226 lung; 10 µM unless noted,99.3%
same,growth,NCI-H322M lung; 10 µM unless noted,97.9%
same,growth,HOP-62 NSCLC; 10 µM unless noted,79.1%
same,growth,NCI-H460 lung; 10 µM unless noted,106%
same,growth,HOP-92 NSCLC,53.7%
same,growth,NCI-H522 lung,43.8%
same,growth,A549/ATCC NSCLC; 10 µM unless noted,97.6%
same,growth,786-0 renal; 10 µM unless noted,71.5%
same,growth,COLO 205 colon; 10 µM unless noted,49.6%
O=C(/C=C/c1cccc(Cl)c1)c1ccccc1,growth,NCI-H23 lung,95.5% and 97.5%
same,growth,NCI-H226 lung; 10 µM unless noted,94.2% and 74.4%
same,growth,NCI-H322M lung; 10 µM unless noted,90.7% and 81.9%
same,growth,HOP-62 NSCLC; 10 µM unless noted,112% and 89.9%
same,growth,NCI-H460 lung; 10 µM unless noted,101% and 95.9%
same,growth,HOP-92 NSCLC,88.1%
same,growth,NCI-H522 lung,82.3% and 48.4%
same,growth,A549/ATCC NSCLC; 10 µM unless noted,83.6% and 86.7%
same,growth,786-0 renal; 10 µM unless noted,88.3% and 77.5%
same,growth,COLO 205 colon; 10 µM unless noted,115% and 105%
O=C1C2=C(Nc3cc([N+](=O)[O-])ccc3N2)OC1c1c2ccccc2cc2ccccc12 (stereo not given),growth,NCI-H23 lung,51.7%
same,growth,NCI-H226 lung; 10 µM unless noted,82.9%
same,growth,NCI-H322M lung; 10 µM unless noted,71.8%
same,growth,HOP-62 NSCLC; 10 µM unless noted,88%
same,growth,NCI-H460 lung; 10 µM unless noted,46%
same,growth,HOP-92 NSCLC,44.1%
same,growth,NCI-H522 lung,24%
same,growth,A549/ATCC NSCLC; 10 µM unless noted,71.1%
same,growth,786-0 renal; 10 µM unless noted,48.3%
same,growth,COLO 205 colon; 10 µM unless noted,118%
N#Cc1ccc([N+](=O)[O-])o1,growth,NCI-H23 lung,112%
same,growth,NCI-H226 lung; 10 µM unless noted,94.1%
same,growth,NCI-H322M lung; 10 µM unless noted,106%
same,growth,HOP-62 NSCLC; 10 µM unless noted,96.7%
same,growth,NCI-H460 lung; 10 µM unless noted,107%
same,growth,HOP-92 NSCLC,93.1%
same,growth,NCI-H522 lung,77.1%
same,growth,A549/ATCC NSCLC; 10 µM unless noted,75.7%
same,growth,786-0 renal; 10 µM unless noted,102%
same,growth,COLO 205 colon; 10 µM unless noted,104%
Oc1c(Cl)c2ccccc2c2ccccc12,growth,NCI-H23 lung,103%
same,growth,NCI-H226 lung; 10 µM unless noted,99.7%
same,growth,NCI-H322M lung; 10 µM unless noted,100%
same,growth,HOP-62 NSCLC; 10 µM unless noted,128%
same,growth,NCI-H460 lung; 10 µM unless noted,116%
same,growth,HOP-92 NSCLC,109%
same,growth,NCI-H522 lung,44.3%
same,growth,A549/ATCC NSCLC; 10 µM unless noted,103%
same,growth,786-0 renal; 10 µM unless noted,109%
same,growth,COLO 205 colon; 10 µM unless noted,113%
O=C1OCc2cccc3cccc1c23,growth,NCI-H23 lung,101%
same,growth,NCI-H226 lung; 10 µM unless noted,91.4%
same,growth,NCI-H322M lung; 10 µM unless noted,119%
same,growth,HOP-62 NSCLC; 10 µM unless noted,113%
same,growth,NCI-H460 lung; 10 µM unless noted,104%
same,growth,HOP-92 NSCLC,80.8%
same,growth,NCI-H522 lung,108%
same,growth,A549/ATCC NSCLC; 10 µM unless noted,78.9%
same,growth,786-0 renal; 10 µM unless noted,110%
same,growth,COLO 205 colon; 10 µM unless noted,115%
CCN(CC)CC(C)(C)C(=O)/C=C/c1ccc(Cl)c(Cl)c1,growth,NCI-H23 lung,7.58% (active)
same,growth,NCI-H226 lung; 10 µM unless noted,-15.3% (active)
same,growth,NCI-H322M lung; 10 µM unless noted,22.7%
same,growth,HOP-62 NSCLC; 10 µM unless noted,46.1%
same,growth,NCI-H460 lung; 10 µM unless noted,-9.28% (active)
same,growth,HOP-92 NSCLC,-3.59% (active)
same,growth,NCI-H522 lung,-48.3% (active)
same,growth,A549/ATCC NSCLC; 10 µM unless noted,33.3%
same,growth,786-0 renal; 10 µM unless noted,-60.2% (active)
same,growth,COLO 205 colon; 10 µM unless noted,-53.4% (active)
COc1cc(/C=C/C(C)=O)ccc1O,growth,NCI-H23 lung,96.6% and 94.1%
same,growth,NCI-H226 lung; 10 µM unless noted,95.3% and 111%
same,growth,NCI-H322M lung; 10 µM unless noted,88.4% and 115%
same,growth,HOP-62 NSCLC; 10 µM unless noted,94.2% and 111%
same,growth,NCI-H460 lung; 10 µM unless noted,102% and 110%
same,growth,HOP-92 NSCLC,73.3%
same,growth,A549/ATCC NSCLC; 10 µM unless noted,98.1% and 100%
same,growth,786-0 renal; 10 µM unless noted,121% and 114%
same,growth,COLO 205 colon; 10 µM unless noted,97.5% and 120%
CCC(=O)Sc1ccccc1C(=O)Nc1ccc(Cl)cc1,growth,NCI-H23 lung,46.1%
same,growth,NCI-H226 lung; 10 µM unless noted,52.7%
same,growth,NCI-H322M lung; 10 µM unless noted,55.4%
same,growth,HOP-62 NSCLC; 10 µM unless noted,76.5%
same,growth,NCI-H460 lung; 10 µM unless noted,34.5%
same,growth,HOP-92 NSCLC,16.3%
same,growth,NCI-H522 lung,67.3%
same,growth,A549/ATCC NSCLC; 10 µM unless noted,76.5%
same,growth,786-0 renal; 10 µM unless noted,57%
same,growth,COLO 205 colon; 10 µM unless noted,84.7%
NC1=CC(=O)c2ccccc2C1=O,growth,NCI-H23 lung,40.2%
same,growth,NCI-H226 lung; 10 µM unless noted,91.7%
same,growth,NCI-H322M lung; 10 µM unless noted,97%
same,growth,HOP-62 NSCLC; 10 µM unless noted,80.9%
same,growth,NCI-H460 lung; 10 µM unless noted,89.8%
same,growth,HOP-92 NSCLC,91.4%
same,growth,NCI-H522 lung,89.4%
same,growth,A549/ATCC NSCLC; 10 µM unless noted,75.9%
same,growth,786-0 renal; 10 µM unless noted,105%
same,growth,COLO 205 colon; 10 µM unless noted,104%
COc1ccc(-c2cscc2N)cc1,growth,NCI-H226 lung; 10 µM,106%
same,growth,NCI-H226 lung; 100 µM,86.6%
same,growth,NCI-H322M lung; 10 µM,95.6%
same,growth,NCI-H322M lung; 100 µM,73.9%
same,growth,HOP-62 NSCLC; 10 µM,55.8%
same,growth,HOP-62 NSCLC; 100 µM,57.6%
same,growth,NCI-H460 lung; 10 µM,83.5%
same,growth,NCI-H460 lung; 100 µM,33.8%
same,growth,HOP-92 NSCLC,68.7% [100 µM]
same,growth,NCI-H522 lung,34.8% [100 µM]
same,growth,A549/ATCC NSCLC; 10 µM,76.7%
same,growth,A549/ATCC NSCLC; 100 µM,46.1%
same,growth,786-0 renal; 10 µM,98.6%
same,growth,786-0 renal; 100 µM,37.1%
same,growth,COLO 205 colon; 10 µM,78%
same,growth,COLO 205 colon; 100 µM,-68.1% (active)
NC(=S)N/N=C/c1ccc(Cl)s1,growth,NCI-H23 lung,106%
same,growth,NCI-H226 lung; 10 µM unless noted,97.4%
same,growth,NCI-H322M lung; 10 µM unless noted,101%
same,growth,HOP-62 NSCLC; 10 µM unless noted,109%
same,growth,NCI-H460 lung; 10 µM unless noted,101%
same,growth,HOP-92 NSCLC,97.5%
same,growth,NCI-H522 lung,98.6%
same,growth,A549/ATCC NSCLC; 10 µM unless noted,106%
same,growth,786-0 renal; 10 µM unless noted,105%
same,growth,COLO 205 colon; 10 µM unless noted,105%
